These results are taken from PubChem BioAssay AID2528 (National Center for Advancing Translational Sciences (NCATS), 2010).

The whole screen tested about 350,000 compounds, of which about 700 (0.2%) were called active. The list comes from a sample in which actives are over-represented; it also holds similar structures and randomly drawn compounds. Entries that show only a call come without a potency. Values without a mark were called inactive. Calls follow the shape of the dose curve; as a rule, active = well fitted inhibition curve with a large enough effect; inconclusive = small, poorly fitted or top-dose-only effect; inactive = flat fitted curve, though single readings scatter.
Potency is read from the fitted curve at half-maximal effect.

Sequence of RecQ-like DNA helicase BLM (Homo sapiens) (P54132 whole entry, looked up): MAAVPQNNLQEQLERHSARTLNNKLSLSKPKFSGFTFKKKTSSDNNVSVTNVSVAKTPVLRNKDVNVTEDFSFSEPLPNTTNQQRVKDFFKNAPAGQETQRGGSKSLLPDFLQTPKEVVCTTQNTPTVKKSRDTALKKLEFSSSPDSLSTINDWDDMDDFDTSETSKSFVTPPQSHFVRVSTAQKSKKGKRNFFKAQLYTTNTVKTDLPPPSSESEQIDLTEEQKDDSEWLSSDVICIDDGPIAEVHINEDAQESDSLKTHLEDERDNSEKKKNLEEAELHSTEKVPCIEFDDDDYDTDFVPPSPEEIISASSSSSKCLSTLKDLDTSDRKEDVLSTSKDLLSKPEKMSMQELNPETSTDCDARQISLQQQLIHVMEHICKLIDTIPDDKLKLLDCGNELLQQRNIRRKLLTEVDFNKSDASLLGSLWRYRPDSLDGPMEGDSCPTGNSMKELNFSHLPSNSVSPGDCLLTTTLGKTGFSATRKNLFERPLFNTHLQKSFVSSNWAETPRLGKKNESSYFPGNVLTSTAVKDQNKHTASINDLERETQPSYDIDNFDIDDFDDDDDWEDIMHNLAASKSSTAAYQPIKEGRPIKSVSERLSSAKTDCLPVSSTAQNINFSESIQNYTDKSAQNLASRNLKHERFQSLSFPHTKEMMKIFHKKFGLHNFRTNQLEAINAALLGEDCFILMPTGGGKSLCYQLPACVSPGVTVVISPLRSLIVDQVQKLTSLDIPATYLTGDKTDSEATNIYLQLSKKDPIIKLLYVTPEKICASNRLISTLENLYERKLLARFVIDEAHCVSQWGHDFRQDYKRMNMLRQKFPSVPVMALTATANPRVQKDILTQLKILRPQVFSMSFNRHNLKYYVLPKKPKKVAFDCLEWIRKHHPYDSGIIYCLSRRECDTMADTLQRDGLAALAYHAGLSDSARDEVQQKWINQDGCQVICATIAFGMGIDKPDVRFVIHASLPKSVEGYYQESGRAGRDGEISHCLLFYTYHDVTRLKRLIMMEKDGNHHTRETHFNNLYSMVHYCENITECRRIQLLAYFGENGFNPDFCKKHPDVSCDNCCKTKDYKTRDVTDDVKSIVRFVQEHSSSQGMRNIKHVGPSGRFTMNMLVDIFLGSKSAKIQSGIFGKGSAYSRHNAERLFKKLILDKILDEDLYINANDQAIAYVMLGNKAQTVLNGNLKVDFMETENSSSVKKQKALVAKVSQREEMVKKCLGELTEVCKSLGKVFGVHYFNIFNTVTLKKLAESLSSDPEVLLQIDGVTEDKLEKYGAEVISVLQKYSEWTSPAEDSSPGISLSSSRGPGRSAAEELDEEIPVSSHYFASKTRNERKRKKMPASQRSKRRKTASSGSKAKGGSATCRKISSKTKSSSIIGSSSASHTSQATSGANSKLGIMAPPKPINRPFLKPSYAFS

The experiment addresses RecQ-like DNA helicase BLM (Homo sapiens) (UniProt P54132). Briefly: qHTS Assay for Inhibitors of Bloom's syndrome helicase (BLM). Also: nearly all actives have a fitted effect of over 35% in size. Conditions: recombinant BLM DNA unwinding, fluorescence dequenching; series mostly up to 56.1 µM. A general note: Quantitative high-throughput screening tests each substance at several concentrations.
For `Cc1[nH]c2ccccc2c1C(c1ccccc1)c1cccs1` (stereo unspecified), the Potency result was “inactive”.
As for `O=C(CSc1nccn1Cc1ccc(Cl)cc1)NCc1ccccc1`, the Potency entry is “inactive”.
Same read-out and setting: for `COC1[C@H](OC(N)=O)C(O)[C@H](Oc2ccc3c(O)c(NC(=O)c4ccc(O)c(CC=C(C)C)c4)c(=O)oc3c2C)OC1(C)C` (stereo partly specified) the value was “inactive”.
Take `Cn1c2ccccc2c(=O)c2c(=O)n(Cc3ccco3)c(COc3ccccc3)nc21`: the Potency was 8.91 µM (active).
`FC(F)(F)c1ccccc1-c1cc(NCc2ccccc2)ncn1`: the Potency entry was “inactive”.
On the same count and under the same terms, to `O=C(O)c1ccc(/C=C2/SC(=S)N(c3cccc(C(F)(F)F)c3)C2=O)cc1` belongs “inactive”; to `Clc1ccccc1CSc1nnc(-c2ccco2)c(-c2ccco2)n1`, 14.1 µM (active).
Turning to `O=C(c1cnccn1)N1CCC2(CCN(Cc3cc(C(F)(F)F)cc(C(F)(F)F)c3)CC2)CC1`, the Potency entry was “inactive”.
As for `CCCCS(=O)(=O)N1C2=NC(C(=O)OC)=C(C(=O)OC)[C@@H]3N(Cc4ccccc4)c4ccccc4[C@]23C[C@H]1C(=O)OC`, the activity change, negative = inhibition is -0.97% [at 12.4 µM].
Regarding `COCCn1c(=O)c(CCc2ccccc2)nc2cnc(N3CCNCC3)nc21`, the Potency result is “inactive”.
For the molecule `COC(=O)[C@H]1C[C@@H]1[C@H](NC(=O)Oc1ccc(F)cc1)c1ccccc1`, the Potency entry was “inactive”.
Consider `O=C(O)c1cc(Cl)c(Cl)cc1C(=O)Nc1cccc2ncccc12`, for which the Potency entry is “inactive”.
Take `CC(C)=CC1C(C(=O)O)C1(C)C` (stereo unspecified): the Potency entry is “inactive”.
Regarding `COc1ccc2c3c1OC1CC(O)C=C[C@@]31CCN(C)C2` (stereo partly specified), the Potency result was “inactive”.
In the case of `CC(C)CN1CCc2nc(-c3ccccc3)c3c(c2C1)COC(C)C3` (stereo unspecified), the activity change, negative = inhibition is -4.43% [at 12.4 µM].
In the case of `COc1ccc(N2CCN(C(=O)CSCc3nc(-c4ccccc4Cl)oc3C)CC2)cc1`, the Potency result is “inactive”.
`CCC(C)[C@@H](N)C(=O)O` (stereo partly specified): the Potency result was “inactive”.
`O=C(O)C[C@@H]1NC(=O)[C@H](Cc2ccccc2)NC1=O`: the Potency result was “inactive”.
As to `COc1cccc(-c2cc(=O)c3cc(NC(=O)c4ccc(C)cc4)ccc3[nH]2)c1`, the Potency result is “inactive”.
`COc1ccc(-c2nc3c(c4c2C[C@H](c2ccccc2)OC4)CN(C(=O)c2cccnc2)CC3)c(C)c1`: the activity change, negative = inhibition was 0.694% [at 12.4 µM].
As to `N#Cc1ccccc1-c1ccc2ncnc(NCc3cccnc3)c2c1`, the Potency result is “inactive”.
For the molecule `CC(C)C1=CC2=CC[C@H]3[C@](C)(C(=O)O)CCC[C@]3(C)C2CC1` (stereo partly specified), the Potency entry was “inactive”.
As for `C#CCC(C(=O)OC)(C(=O)OC)C(C[N+](=O)[O-])c1ccccc1` (stereo unspecified), the activity change, negative = inhibition is 0.0811% [at 12.4 µM].
Turning to `CCOC(=O)C1CCCN(C(=O)Cn2ncc3c(C)n(Cc4ccc(F)cc4)c(C)c3c2=O)C1` (stereo unspecified), the Potency entry was “inactive”.
In the case of `Cc1ccc(C(=O)O)cc1-c1ccc(/C=C2\SC(=O)N(CC(=O)Nc3ccc4c(c3)OCO4)C2=O)o1`, the Potency was 25.1 µM (active).
As to `COc1ccc(/C=C2/SC(=O)N(CCCCCC(=O)Nc3ccccc3C(=O)O)C2=S)cc1`, the Potency result is “inactive”.
For `COC(=O)C1(C)C=CC2(CCCCC2)N1C(C)=O` (stereo unspecified), the Potency result was “inactive”.
For the molecule `O=c1c(CCc2ccccc2)nc2cnc(N3CCNCC3)nc2n1Cc1cccs1`, the Potency entry is “inactive”.
For `N[C@@H](C(=O)O)c1ccc(P(=O)(O)O)cc1`, the Potency result was “inactive”.
On the same count and under the same terms, for `CN(C(=O)COC(=O)c1cc(-c2ccco2)nc2ccccc12)C1CCS(=O)(=O)C1` (stereo unspecified) the value was 3.16 µM (active).
`COc1ccc(-c2nc(-c3ccccc3)oc2Nc2ccc3ccccc3c2)cc1`: the Potency entry is “inactive”.
In the case of `COc1ccc2c(c1)O[C@@H](c1ccc3c(c1)OCO3)[C@H](OC(=O)NCc1ccco1)C2=O`, the Potency entry was “inactive”.
With `COCCNC(=O)Nc1ccc2nc(-c3ccco3)c(-c3ccco3)nc2c1`, the Potency was 12.6 µM (active).
As to `Cc1ccc(OCCCC(=O)Nc2ccc(S(=O)(=O)Nc3cc(C)nc(C)n3)cc2)cc1`, the Potency entry is “inactive”.
For `C/C=C1\C2C=C(C)CC1(N)c1ccc(=O)[nH]c1C2` (stereo unspecified), the Potency result is “inactive”.
On the same count and under the same terms, for `CC(C)C(N)C(=O)OCCOCn1cnc2c(=O)[nH]c(N)nc21` (stereo unspecified) the value was “inactive”; for `O=C(c1cc2ccccc2s1)N1CCN(c2ccccn2)CC1`, “inactive”.
On to `CCc1ccc(NC(=O)c2cnc3c(-c4ccccc4)c(C)nn3c2C)cc1`, for which the Potency result is “inactive”.
For `CCCC[C@H]1C(=O)N(c2ccccc2)N(c2ccc(O)cc2)C1=O`, the Potency entry is “inactive”.
For the molecule `CC1(C)OC2CC(=O)OC[C@@]23C1CC(=O)[C@]1(C)C3CC[C@@]2(C)C(c3ccoc3)OC(=O)C3O[C@@]321` (stereo partly specified), the Potency entry is “inactive”.
For the molecule `O=C(NC1CC(=O)N(c2ccc(F)cc2)C1)c1ccc(S(=O)(=O)N2CCCC2)cc1` (stereo unspecified), the Potency result is “inactive”.
For `CCOc1[nH]n(-c2ccc(Cl)cc2)c(=O)c1C=Nc1ccc(O)cc1`, the Potency entry was “inactive”.
In the case of `C/C=C/C=N/NC(=O)c1ccncc1`, the Potency entry was “inactive”.
Regarding `O=C(Nc1cc(C(=O)Nc2ccc(S(=O)(=O)O)cc2)cc(C(=O)Nc2ccc(S(=O)(=O)O)cc2)c1)Nc1cc(C(=O)Nc2ccc(S(=O)(=O)O)cc2)cc(C(=O)Nc2ccc(S(=O)(=O)O)cc2)c1`, the Potency result was “inactive”.
`CCCC(=O)Nc1ccc(NC(=O)c2sc3ccccc3c2Cl)cc1`: the Potency result is “inactive”.
Regarding `Clc1ccccc1CSc1nncn2c1cc1occc12`, the Potency result is “inactive”.
Take `O=C(c1cc(-c2ccc(Cl)cc2)on1)N1CCN(c2ccccc2)CC1`: the Potency entry was “inactive”.
Take `C[C@@H]1C[C@H]2[C@@H]3C[C@H](F)C4=CC(=O)C=C[C@@]4(C)[C@]3(F)[C@H](O)C[C@]2(C)[C@@]1(O)C(=O)CO`: the Potency result was “inactive”.
Take `Cc1cc(N(C)C)nc(Cl)n1`: the Potency entry was “inactive”.
Still for that read-out and setting: to `COc1ccc(-c2nc3ccc(C(=O)NCc4ccc(C)cc4)cc3nc2-c2ccc(OC)cc2)cc1` belongs “inactive”; to `Cc1cc(N=Nc2ccc3ccccc3c2)ccc1O`, “inactive”.
Turning to `COc1ccc(Nc2ncc3c(n2)CCN(C(=O)OC(C)(C)C)C3)cc1`, the Potency result was “inactive”.
Turning to `O=C(N/N=C/C=C/c1ccco1)c1cccs1`, the Potency is 22.4 µM (active).
For the molecule `COC(=O)N1C(/C=C/C=C/c2ccc(OC)cc2)=Cc2ccccc2C1CC(C)=O` (stereo unspecified), the activity change, negative = inhibition is -6.97% [at 12.4 µM].
Consider `Cn1c(N)c(C(=O)COC(=O)c2cc(C(F)(F)F)nc3c(C(F)(F)F)cccc23)c(=O)n(C)c1=O`, for which the Potency result was “inactive”.
The same measure, in the same setting: for `O=C(CCOc1ccccc1)N(Cc1cccnc1)c1nc2ccc(Cl)cc2s1` the value was “inactive”; for `COC(=O)c1ccc2c(c1)N(CC(=O)Nc1ccc(C)c(C)c1)C(=O)c1ccccc1S2`, “inactive”; for `C#CCCCCCCCCCCCCCCCC(=O)O`, “inactive”.
Consider `CC(C)Cn1c(N)c(C(=O)NCc2cccs2)c2nc3ccccc3nc21`, for which the Potency is 31.6 µM (active).
Still for that read-out and setting: for `COc1cc(NS(=O)(=O)c2ccc3c(c2)OCC(C(=O)N2CCCC2)O3)cc(OC)c1` (stereo unspecified) the value was “inactive”.
On to `CCc1nn(CC(=O)NCC(C)c2ccccc2)c(=O)c2cc3occc3n12` (stereo unspecified), for which the Potency entry was “inactive”.
`CN1C(=O)CN2CCc3ccccc3C2c2cc(Cl)ccc21` (stereo unspecified): the Potency result is “inactive”.
Still for that read-out and setting: for `CCC(C)NC(=O)c1c(N)n(/N=C/c2cccs2)c2nc3ccccc3nc12` (stereo unspecified) the value was “inactive”; for `C=C/C1=C/Cc2ccccc2[C@H](C[N+](=O)[O-])C(C(=O)OC)(C(=O)OC)C1`, “inactive”; for `COC(=O)[C@@H]1CC2=CC(=O)CC[C@]2(C)[C@@]23O[C@@H]2C[C@@]2(C)[C@@H](CC[C@@]24CCC(=O)O4)[C@H]13`, “inactive”.
Turning to `CCCC[C@@H]1C[C@H]1C(NC(=O)c1ccco1)c1ccc(C(=O)OC)cc1` (stereo partly specified), the Potency entry was “inactive”.
On the same count and under the same terms, to `O=C(c1cnccn1)N1CCC2(CCCN(Cc3ccccc3)C2)CC1` belongs “inactive”; to `N#Cc1c(C(F)(F)F)cc(-c2cccs2)nc1N1CCCCC1`, “inactive”; to `CC(=O)N1CCC2(CCCN(Cc3ccc(C#N)cc3)C2)CC1`, “inactive”.
On the same count and under the same terms, to `Cc1ccc(N=C2NC(=O)/C(=C/C=C/c3ccco3)S2)cc1C` belongs 11.2 µM (active).
Same read-out and setting: to `CCc1nc(-c2cc(S(=O)(=O)N3CCN(c4ccc(OC)cc4)CC3)ccc2OC)no1` belongs “inactive”; to `COC1C[C@@H](O[C@@H]2C(C)C(=O)OC(C)C(C)C(O)C(C)C(=O)[C@@]3(CO3)CC(C)C(OC3OC(C)CC(N(C)C)C3O)C2C)OC(C)[C@@H]1O` (stereo partly specified), “inactive”; to `Oc1ccc(N=Cc2sc3ccccc3c2Cl)cc1`, 20 µM (active).
Regarding `c1ccc2c(Nc3ccncc3)nc(-c3ccc4c(c3)OCO4)nc2c1`, the Potency entry was “inactive”.
Turning to `Cc1ccc(-c2cc(C(F)(F)F)c(C#N)c(SCC(=O)Nc3ccccc3)n2)cc1`, the Potency entry was “inactive”.
`Cc1ccc(-c2nn(-c3ccccc3)cc2/C=C2\SC(=S)N(CCCCCC(=O)O)C2=O)o1`: the Potency was 28.2 µM (active).
Turning to `Oc1c(C(c2ccc(F)cc2)N2CCN(Cc3ccccc3)CC2)sc2nc(-c3ccco3)nn12` (stereo unspecified), the Potency result is “inactive”.
For the molecule `C=C(C)CNC(=S)N/N=C/c1ccccc1OCC(=O)O`, the Potency result is “inactive”.
Turning to `COc1ccccc1CNc1ncnc2ccc(-c3c(C)noc3C)cc12`, the Potency entry is “inactive”.
Still for that read-out and setting: for `O=C(Nc1cccc(C(F)(F)F)c1)c1cc(Br)cc(Br)c1O` the value was “inactive”.
Take `COc1ccccc1CNc1ccnc(-c2c(C)noc2C)n1`: the Potency entry is “inactive”.
Consider `Cc1c(CCNC(=O)c2ccc(C(F)(F)F)cc2)sc2nc(-c3ccc(F)cc3)nn12`, for which the Potency result was “inactive”.
On to `CO[C@H]1COC(=O)[C@@H](C)NC(=O)C/C=C\[C@@H](C)[C@H](OC)COC(=O)C/C=C\[C@@H]1C`, for which the activity change, negative = inhibition was 0.711% [at 12.4 µM].
As to `O=c1c(-c2cc(F)cc(F)c2)nc2cnc(Oc3ccccc3)nc2n1C[C@H]1CCCO1`, the Potency entry was “inactive”.
For `COC(=O)c1ccc(C(NC(=O)OCc2ccccc2)/C(C)=C/[C@@H](C)C(=O)NCc2cc(C)on2)cc1` (stereo partly specified), the Potency result was “inactive”.
In the case of `Cc1ccc2c(=O)c(C(=O)c3cccc(Cl)c3)cn(CC(=O)NCc3ccccc3)c2n1`, the Potency entry is “inactive”.
